The nature of assay [1]: ATG_GLI_CIS: Attagene CIS-FACTORIAL HepG2 Assay for human Zinc Finger Protein GLI1 (AID 2282945). Conditions: HepG2, Attagene cis-factorial reporter mRNA, GLI element; actives raise or lower the signal. The method, boiled down:
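Bidirectional curve fits relative to DMSO, using reporter mRNA levels from RT-PCR plus capillary electrophoresis. Cells were HepG2 transiently carrying cis-regulated reporter constructs, harvested 24 h after dosing.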

For assay [2], the target named is Bile acid receptor (Homo sapiens) (UniProt Q96RI1). Description: ATG_IR1_CIS: Attagene CIS-FACTORIAL HepG2 Assay for human Nuclear Receptor Subfamily 1 Group H Member 4 (NR1H4), IR1 submotif (AID 2282946). Conditions: IR1 reporter transcription, actives raise or lower the signal. A digest of the protocol: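 HepG2 cells transiently transfected with multiplexed cis-element reporter units read endogenous transcription factor activity. After 24 h compound exposure, reporter mRNA was quantified by RT-PCR, fluorescent labelling, HpaI digestion and capillary electrophoresis; bidirectional fitting versus DMSO baseline.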
Sequence of Bile acid receptor (Homo sapiens) (Q96RI1 whole entry, looked up): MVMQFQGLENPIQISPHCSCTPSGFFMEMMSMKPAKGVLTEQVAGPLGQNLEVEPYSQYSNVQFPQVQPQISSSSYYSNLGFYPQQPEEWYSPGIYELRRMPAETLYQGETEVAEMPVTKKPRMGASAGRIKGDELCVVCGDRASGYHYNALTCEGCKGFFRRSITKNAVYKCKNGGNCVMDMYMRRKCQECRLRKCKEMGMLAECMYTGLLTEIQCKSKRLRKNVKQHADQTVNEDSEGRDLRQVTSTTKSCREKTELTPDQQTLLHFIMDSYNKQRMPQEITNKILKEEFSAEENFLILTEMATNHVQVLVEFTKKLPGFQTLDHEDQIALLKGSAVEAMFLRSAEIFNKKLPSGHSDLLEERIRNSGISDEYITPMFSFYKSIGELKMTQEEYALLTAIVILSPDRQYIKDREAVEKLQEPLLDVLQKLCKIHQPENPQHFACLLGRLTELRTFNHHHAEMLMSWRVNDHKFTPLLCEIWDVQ

Assay [3] in a line: ATG_ISRE_CIS: Attagene CIS-FACTORIAL HepG2 Assay for human Interferon Regulatory Factor 1 (IRF1) binding to an Interferon-Stimulated Response Element (ISRE) (AID 2282948). The note with it: HepG2 ISRE cis-reporter (Attagene), mRNA transcription readout; actives raise or lower the signal. The method, boiled down:
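Signal reflects induction or loss of ISRE-linked reporter mRNA in transiently transfected HepG2 cells after a 24 h treatment, detected by fluorescent RT-PCR fragments on capillary electrophoresis and normalised to DMSO.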

Assay [4] in a line: ATG_M_06_CIS: Attagene CIS-FACTORIAL HepG2 Assay for M06 Transcription Factor (Internal Marker) (AID 2282950). Conditions: HepG2 Attagene CIS-FACTORIAL M06 internal marker reporter; actives raise or lower the signal. The method, boiled down: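 Terse: HepG2, transient MRTU transfection (FuGene 6), 24 h dosing; total RNA, oligo(dT) RT, PCR, FAM label, HpaI cut, capillary electrophoresis; bidirectional fit vs DMSO baseline; background-control endpoint.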

The target of assay [5] is Hypoxia-inducible factor 1-alpha (Homo sapiens) (UniProt Q16665). Description: ATG_HIF1a_CIS: Attagene CIS-FACTORIAL HepG2 Assay for human Hypoxia Inducible Factor 1 (HIF1A) (AID 2282951). Conditions: HepG2 Attagene cis-factorial HIF1a reporter transcription; actives raise or lower the signal. The method, boiled down:
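Activity is fitted in both directions relative to DMSO. Reporter transcripts are read by RT-PCR, fluorescent primer extension and capillary electrophoresis after 24 h chemical treatment. The cells are HepG2 carrying transiently transfected cis-element-driven reporter units responding to endogenous factors.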

Assay [6] addresses Hepatocyte nuclear factor 6 (Homo sapiens) (UniProt Q9UBC0). Description: ATG_HNF6_CIS: Attagene CIS-FACTORIAL HepG2 Assay for human Hepatocyte Nuclear Factor 6 (HNF6) (AID 2282952). The note with it: HepG2 Attagene cis-factorial HNF6 reporter transcription; actives raise or lower the signal. A digest of the protocol: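 Twenty-four-hour chemical treatment of reporter-transfected HepG2 cells precedes RNA isolation, DNase-treated reverse transcription and PCR of reporter sequences. Labelled fragments are sized by capillary electrophoresis and fitted bidirectionally versus DMSO.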

For assay [7], the target named is Heat shock factor protein 1 (Homo sapiens) (UniProt Q00613). Description: ATG_HSE_CIS: Attagene CIS-FACTORIAL HepG2 Assay for human Heat Shock Transcription Factor 1 (HSE) (AID 2282953). Conditions: HepG2 HSE cis-reporter, Attagene RNA transcription; actives raise or lower the signal. The method, boiled down:
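Read-out: fluorescence of reporter-specific RT-PCR fragments separated by capillary electrophoresis. HepG2 carrying transfected cis-element reporter units; 24 h dosing; activity fitted in both directions relative to DMSO baseline.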

A short description of assay [8]: ATG_MRE_CIS: Attagene CIS-FACTORIAL HepG2 Assay for human Metal Responsive Element (MRE) (AID 2282954). Conditions: HepG2 MRE cis-reporter transcription, Attagene multiplex; actives raise or lower the signal. The method, boiled down: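 Multiplexed cis-reporter assay in human HepG2 liver cells, 24 h incubation with test chemical. Reporter transcripts measured by RT-PCR and capillary electrophoresis; values from bidirectional curve fitting versus DMSO.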

Assay [9] in a line: ATG_PBREM_CIS: Attagene CIS-FACTORIAL HepG2 Assay for human Phenobarbital-responsive Enhancer Module (PBREM) (AID 2282955). Conditions: HepG2 PBREM cis-reporter, Attagene multiplexed transcription; actives raise or lower the signal. The method, boiled down:
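Endogenous transcription factor activity was read from reporter transcripts in transiently transfected human HepG2 liver cells after 24 h dosing. RT-PCR products were fluorescently labelled, HpaI-cut and sized by capillary electrophoresis; activity fitted bidirectionally against DMSO baseline.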

For assay [10], the target named is Paired box protein Pax-6 (Homo sapiens) (UniProt P26367). Description: ATG_Pax6_CIS: Attagene CIS-FACTORIAL HepG2 Assay for human Paired Box 6 (PAX6) (AID 2282956). The note with it: HepG2 CIS-FACTORIAL PAX6 reporter transcription, RNA readout; actives raise or lower the signal. The method, boiled down: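 Values derive from bidirectional curve fitting of reporter mRNA signal relative to DMSO. HepG2 cells bearing transfected cis-regulated MRTUs were exposed for 24 h; transcripts were read by RT-PCR and capillary electrophoresis.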
Sequence of Paired box protein Pax-6 (Homo sapiens) (P26367 whole entry, looked up): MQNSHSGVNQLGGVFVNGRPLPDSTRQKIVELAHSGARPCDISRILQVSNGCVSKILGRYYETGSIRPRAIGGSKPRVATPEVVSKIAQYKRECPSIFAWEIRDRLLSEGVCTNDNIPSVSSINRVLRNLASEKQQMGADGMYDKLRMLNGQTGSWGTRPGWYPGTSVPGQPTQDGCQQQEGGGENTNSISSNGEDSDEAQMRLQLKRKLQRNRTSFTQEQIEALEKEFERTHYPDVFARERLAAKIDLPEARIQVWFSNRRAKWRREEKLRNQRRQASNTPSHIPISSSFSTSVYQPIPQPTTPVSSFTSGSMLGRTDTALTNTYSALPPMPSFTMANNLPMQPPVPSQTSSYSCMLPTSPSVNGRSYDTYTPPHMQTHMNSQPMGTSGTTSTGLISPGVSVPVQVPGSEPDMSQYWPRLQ

Assay [11] in a line: ATG_PXRE_CIS: Attagene CIS-FACTORIAL HepG2 Assay for human Pregnane X Receptor Element (PXRE) (AID 2282957). Conditions: HepG2 Attagene CIS-FACTORIAL PXRE reporter, mRNA; actives raise or lower the signal. A digest of the protocol:
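Bidirectional activity, baselined to DMSO, derived from reporter mRNA fluorescence (RT-PCR plus capillary electrophoresis) in HepG2 cells bearing cis-promoter reporter units, 24 h exposure.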

Assay [12] in a line: ATG_PPRE_CIS: Attagene CIS-FACTORIAL HepG2 Assay for human Peroxisome Proliferator-activated Response Element (PPRE) (AID 2282958). The note with it: HepG2 PPRE cis-element reporter, Attagene transcription factor profiling; actives raise or lower the signal. The method, boiled down:
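Endogenous PPRE-driven transcription is measured in HepG2 cells carrying transfected multi-reporter constructs. Reporter transcripts are quantified by RT-PCR, HpaI digestion and capillary electrophoresis 24 h after dosing. DMSO baseline, bidirectional fit.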

Assay [13] in a line: ATG_Sox_CIS: Attagene CIS-FACTORIAL HepG2 Assay for human SRY-box transcription factor (SOX) (AID 2282960). The note with it: HepG2 Attagene cis-factorial SOX reporter, mRNA; actives raise or lower the signal. The method, boiled down:
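Reporter transcripts, measured by RT-PCR and capillary electrophoresis of labelled fragments, report endogenous SOX transcription factor activity. Transiently transfected human HepG2 cells receive chemical for 24 h; changes in either direction are fitted relative to DMSO.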

For assay [14], the target named is Transcription factor Sp1 (Homo sapiens) (UniProt P08047). Description: ATG_Sp1_CIS: Attagene CIS-FACTORIAL HepG2 Assay for human Specificity Protein 1 (Sp1) (AID 2282961). The note with it: HepG2 Sp1 cis-reporter transcription, actives raise or lower the signal. A digest of the protocol:
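Read-out is reporter transcript level, measured by RT-PCR and fluorescent capillary electrophoresis after 24 h chemical treatment. System: transiently transfected HepG2 cells reporting endogenous transcription factor activity; gain or loss fitted against DMSO baseline.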

Assay [15] in a line: ATG_SREBP_CIS: Attagene CIS-FACTORIAL HepG2 Assay for human Sterol Regulatory Element Binding (SREBP) (AID 2282962). Conditions: HepG2 Attagene cis-factorial SREBP reporter, mRNA; actives raise or lower the signal. A digest of the protocol:
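Values derive from bidirectional curve fitting with DMSO as baseline. The underlying measurement is reporter mRNA from cis-element-regulated units in transiently transfected HepG2, quantified by RT-PCR and capillary electrophoresis after 24 h exposure.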

For assay [16], the target named is Signal transducer and activator of transcription 3 (Homo sapiens) (UniProt P40763). Description: ATG_STAT3_CIS: Attagene CIS-FACTORIAL HepG2 Assay for human Signal Transducer and Activator of Transcription 3 (STAT3) (AID 2282963). Conditions: HepG2, Attagene cis-factorial STAT3 reporter transcription; actives raise or lower the signal. A digest of the protocol:
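Cis-factorial format: endogenous transcription factors in HepG2 drive transfected reporter units. After 24 h treatment, reporter RNA was reverse-transcribed, amplified, FAM-labelled and HpaI-digested before CE analysis; activity scored in both directions against DMSO.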

Assay [17] in a line: ATG_TA_CIS: Attagene CIS-FACTORIAL HepG2 Assay for human TA Basal Promoter (AID 2282964). Conditions: HepG2 Attagene CIS-factorial TA basal promoter reporter; actives raise or lower the signal. A digest of the protocol: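 Transfected HepG2, 24 h compound exposure; RNA → RT-PCR → FAM primer extension → HpaI cut → CE fluorescence. Gain/loss-of-signal fitted against DMSO negative control. Background-control readout.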

Assay [18] can be described thus: ATG_M_32_CIS: Attagene CIS-FACTORIAL HepG2 Assay for M32 Transcription Factor (Internal Marker) (AID 2282949).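 Also: background control marker of the multiplexed CIS panel rather than a real target.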 The note with it: HepG2 Attagene cis-factorial M32 reporter, mRNA; actives raise or lower the signal. A digest of the protocol: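 Transient MRTU transfection of HepG2; 24 h compound treatment; TriZol RNA, oligo(dT) RT, reporter PCR, 6-FAM primer extension, HpaI cut, CE. Gain/loss of signal vs DMSO.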

The nature of assay [19]: ATG_RORE_CIS: Attagene CIS-FACTORIAL HepG2 Assay for human RAR-related Orphan Receptor Element (RORE) (AID 2282959). Conditions: HepG2 Attagene cis-factorial RORE reporter, mRNA; actives raise or lower the signal. A digest of the protocol: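 RORE reporter transcripts reflecting endogenous factor activity were read after 24 h compound exposure of transfected HepG2 cells, using reverse transcription, PCR, fluorescent labelling and capillary electrophoresis sizing. Gain or loss fitted against DMSO.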

The nature of assay [20]: ATG_GRE_CIS: Attagene CIS-FACTORIAL HepG2 Assay for human Glucocorticoid Response Elements (GRE) (AID 2282947). Conditions: HepG2 GRE cis-reporter, Attagene multiplex mRNA; actives raise or lower the signal. The method, boiled down: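 Multiplexed cis-reporter mRNA induction, HepG2, 24 h post-dose. RT-PCR, FAM-labelled, HpaI-digested amplicons by CE. Bidirectional fit vs DMSO.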

Calls of active or inactive are those of the source. The calls were made as follows: active = hit-call score of the fitted dose curve at least 0.9, where 1 is the maximum; inactive = score below 0.9.

Sequence of Transcription factor Sp1 (Homo sapiens) (P08047 whole entry, looked up): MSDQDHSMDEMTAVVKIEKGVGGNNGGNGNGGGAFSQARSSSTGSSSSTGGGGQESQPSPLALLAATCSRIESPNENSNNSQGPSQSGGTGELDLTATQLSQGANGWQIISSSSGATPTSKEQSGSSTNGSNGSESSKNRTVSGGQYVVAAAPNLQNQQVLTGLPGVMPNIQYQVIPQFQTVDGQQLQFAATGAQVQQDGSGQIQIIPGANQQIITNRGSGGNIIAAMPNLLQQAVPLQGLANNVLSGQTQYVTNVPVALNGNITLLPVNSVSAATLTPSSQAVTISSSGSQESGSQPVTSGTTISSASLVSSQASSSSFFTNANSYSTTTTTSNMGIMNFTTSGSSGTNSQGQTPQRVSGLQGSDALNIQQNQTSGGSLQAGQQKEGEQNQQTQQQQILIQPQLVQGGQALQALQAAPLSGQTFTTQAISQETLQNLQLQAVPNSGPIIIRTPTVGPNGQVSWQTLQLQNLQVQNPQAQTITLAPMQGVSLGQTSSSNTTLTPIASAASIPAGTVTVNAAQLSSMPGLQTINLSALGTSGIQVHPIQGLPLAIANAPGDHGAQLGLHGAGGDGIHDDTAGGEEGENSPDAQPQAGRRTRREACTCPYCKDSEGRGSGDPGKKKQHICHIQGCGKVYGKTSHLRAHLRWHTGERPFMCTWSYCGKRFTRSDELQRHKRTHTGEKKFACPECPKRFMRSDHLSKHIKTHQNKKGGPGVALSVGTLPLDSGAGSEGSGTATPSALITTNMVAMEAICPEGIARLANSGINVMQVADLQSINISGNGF
Sequence of Heat shock factor protein 1 (Homo sapiens) (Q00613 whole entry, looked up, the tested form may be a part): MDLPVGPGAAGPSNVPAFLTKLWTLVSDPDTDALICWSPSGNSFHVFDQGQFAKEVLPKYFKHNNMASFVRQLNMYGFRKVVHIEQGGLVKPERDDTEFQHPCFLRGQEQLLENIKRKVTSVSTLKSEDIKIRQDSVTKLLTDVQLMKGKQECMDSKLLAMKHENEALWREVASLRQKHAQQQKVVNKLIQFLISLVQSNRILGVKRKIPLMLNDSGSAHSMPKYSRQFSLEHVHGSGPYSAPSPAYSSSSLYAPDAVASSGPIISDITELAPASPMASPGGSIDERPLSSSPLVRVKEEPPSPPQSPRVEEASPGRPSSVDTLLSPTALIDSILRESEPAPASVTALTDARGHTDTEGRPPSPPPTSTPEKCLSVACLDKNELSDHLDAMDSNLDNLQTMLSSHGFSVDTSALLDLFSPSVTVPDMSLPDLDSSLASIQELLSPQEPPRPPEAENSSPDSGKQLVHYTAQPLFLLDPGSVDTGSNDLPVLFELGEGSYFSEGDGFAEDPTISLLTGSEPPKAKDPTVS
Sequence of Signal transducer and activator of transcription 3 (Homo sapiens) (P40763 whole entry, looked up): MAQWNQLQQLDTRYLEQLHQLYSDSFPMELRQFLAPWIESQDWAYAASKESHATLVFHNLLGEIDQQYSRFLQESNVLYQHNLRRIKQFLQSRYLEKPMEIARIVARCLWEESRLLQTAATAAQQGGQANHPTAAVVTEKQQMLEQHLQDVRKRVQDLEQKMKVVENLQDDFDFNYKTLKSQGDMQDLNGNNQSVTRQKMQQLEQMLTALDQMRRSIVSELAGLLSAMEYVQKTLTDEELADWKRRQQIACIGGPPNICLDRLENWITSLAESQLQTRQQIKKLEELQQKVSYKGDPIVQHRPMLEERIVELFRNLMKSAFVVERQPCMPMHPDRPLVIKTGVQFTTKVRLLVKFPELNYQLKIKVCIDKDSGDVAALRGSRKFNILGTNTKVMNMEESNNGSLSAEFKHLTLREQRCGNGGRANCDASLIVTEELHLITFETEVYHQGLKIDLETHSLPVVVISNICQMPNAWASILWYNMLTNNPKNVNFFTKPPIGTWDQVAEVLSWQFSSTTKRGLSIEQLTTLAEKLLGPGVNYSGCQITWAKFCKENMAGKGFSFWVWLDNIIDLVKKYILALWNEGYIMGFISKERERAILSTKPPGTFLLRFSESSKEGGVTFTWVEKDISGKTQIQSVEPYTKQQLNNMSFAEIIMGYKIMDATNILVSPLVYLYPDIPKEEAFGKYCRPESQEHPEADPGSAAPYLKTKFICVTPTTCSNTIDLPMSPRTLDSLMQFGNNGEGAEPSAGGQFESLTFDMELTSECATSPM
Sequence of Hypoxia-inducible factor 1-alpha (Homo sapiens) (Q16665 whole entry, looked up): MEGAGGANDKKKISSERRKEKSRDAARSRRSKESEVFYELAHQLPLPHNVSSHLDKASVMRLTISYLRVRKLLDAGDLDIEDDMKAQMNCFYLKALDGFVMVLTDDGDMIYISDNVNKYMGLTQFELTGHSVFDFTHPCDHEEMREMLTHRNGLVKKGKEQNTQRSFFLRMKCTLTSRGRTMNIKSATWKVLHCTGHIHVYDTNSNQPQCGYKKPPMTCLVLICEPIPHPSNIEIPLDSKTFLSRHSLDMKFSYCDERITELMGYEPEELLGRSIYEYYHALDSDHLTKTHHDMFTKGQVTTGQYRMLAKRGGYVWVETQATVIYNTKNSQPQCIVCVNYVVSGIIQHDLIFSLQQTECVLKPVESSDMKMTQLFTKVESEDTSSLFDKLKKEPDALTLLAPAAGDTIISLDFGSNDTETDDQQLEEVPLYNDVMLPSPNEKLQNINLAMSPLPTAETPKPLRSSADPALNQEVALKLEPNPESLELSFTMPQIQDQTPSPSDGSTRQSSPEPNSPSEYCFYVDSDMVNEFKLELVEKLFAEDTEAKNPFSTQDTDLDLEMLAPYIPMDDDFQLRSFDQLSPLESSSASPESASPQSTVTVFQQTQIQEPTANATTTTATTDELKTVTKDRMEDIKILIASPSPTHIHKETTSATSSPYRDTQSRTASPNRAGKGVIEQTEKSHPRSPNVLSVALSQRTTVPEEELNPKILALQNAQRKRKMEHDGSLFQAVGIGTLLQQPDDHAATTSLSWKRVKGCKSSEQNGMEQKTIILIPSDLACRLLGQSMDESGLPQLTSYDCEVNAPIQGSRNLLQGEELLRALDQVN
Sequence of Hepatocyte nuclear factor 6 (Homo sapiens) (Q9UBC0 whole entry, looked up, the tested form may be a part): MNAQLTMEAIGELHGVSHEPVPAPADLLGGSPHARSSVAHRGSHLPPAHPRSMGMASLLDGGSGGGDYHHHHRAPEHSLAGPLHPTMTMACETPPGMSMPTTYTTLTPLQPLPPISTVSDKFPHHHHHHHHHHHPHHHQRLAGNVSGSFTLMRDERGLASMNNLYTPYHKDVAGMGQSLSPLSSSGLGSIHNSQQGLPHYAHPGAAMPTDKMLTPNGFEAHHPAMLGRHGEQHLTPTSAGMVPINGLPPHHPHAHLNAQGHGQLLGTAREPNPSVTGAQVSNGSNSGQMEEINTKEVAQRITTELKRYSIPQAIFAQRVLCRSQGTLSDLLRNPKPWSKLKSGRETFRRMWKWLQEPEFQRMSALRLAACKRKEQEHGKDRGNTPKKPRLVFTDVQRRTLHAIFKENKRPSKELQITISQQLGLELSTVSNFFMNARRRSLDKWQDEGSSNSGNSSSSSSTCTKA

In the case of `Cc1noc(NS(=O)(=O)c2ccc(N)cc2)c1C`, the molecule was called inactive in assay [1], in assay [2], in assay [3], in assay [4], in assay [5] and in [6]. Moreover, the outcome in assay [7], in assay [8], in assay [9], in assay [10], in [11] and in [12] was inactive. Further, the result in assay [13], in [14], in [15], in assay [16] and in assay [17] was inactive.

On to `CCCCC(CC)COS(=O)(=O)O` (stereo unspecified), for which the call in assay [1], in assay [2], in assay [3], in [18], in assay [5] and in [6] was inactive. For the same molecule, the result in [7], in assay [8], in assay [10], in [19], in [13] and in assay [14] was inactive. Moreover, the call in [15], in [16] and in [17] was inactive.

On to `NNS(=O)(=O)c1ccc(Oc2ccc(S(=O)(=O)NN)cc2)cc1`, for which the call in assay [1], in assay [2], in [3], in assay [4], in [5] and in [6] was inactive. In addition, the molecule was called inactive in assay [8], in assay [10], in assay [11], in [13], in assay [14] and in assay [15]. The molecule was classed as inactive in assay [16] and in [17].

Regarding `Nc1ccc(O)c([N+](=O)[O-])c1`, the result in assay [1], in assay [20], in assay [3], in assay [18], in assay [4] and in assay [5] was inactive. The outcome in assay [6], in [7], in assay [8], in assay [9], in [10] and in [11] was inactive. The molecule was called inactive in assay [12], in assay [19], in assay [13], in assay [14], in assay [15] and in [16]. Besides, in assay [17], the molecule was called inactive.

With `CCCCCCOc1ccc(N)cc1`, the molecule was called inactive in assay [1], in [2], in [3], in assay [18], in assay [4] and in assay [5]. Further, the molecule was classed as inactive in assay [6], in assay [8], in [9], in [10], in assay [19] and in assay [14]. Also, the outcome in assay [15], in [16] and in assay [17] was inactive. Besides, the AC50 in [11] was 26.8 µM (active).

Turning to `Nc1ccc(Cl)c(N)c1`, the call in assay [1], in assay [2], in assay [3], in assay [18], in assay [5] and in assay [6] was inactive. Further, the outcome in assay [7], in assay [8], in assay [11], in [19], in [13] and in [14] was inactive. In addition, the call in assay [15], in assay [16] and in assay [17] was inactive.

These data come from PubChem BioAssay (EPA / NIEHS).
